{"source": "the GenesisPotency data set", "note": "Hit rate of the full screen: of about 500 compounds, about 40 (8%) were called active.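 The calls were made as follows: active = mean IC50 below 20 µM in each of the two panels, so potent in both; inactive = the rest.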 Only a sample is shown."}
{"target": "T1, Neuropilin-1, Homo sapiens (UniProt O14786)", "T1 sequence (whole entry)": "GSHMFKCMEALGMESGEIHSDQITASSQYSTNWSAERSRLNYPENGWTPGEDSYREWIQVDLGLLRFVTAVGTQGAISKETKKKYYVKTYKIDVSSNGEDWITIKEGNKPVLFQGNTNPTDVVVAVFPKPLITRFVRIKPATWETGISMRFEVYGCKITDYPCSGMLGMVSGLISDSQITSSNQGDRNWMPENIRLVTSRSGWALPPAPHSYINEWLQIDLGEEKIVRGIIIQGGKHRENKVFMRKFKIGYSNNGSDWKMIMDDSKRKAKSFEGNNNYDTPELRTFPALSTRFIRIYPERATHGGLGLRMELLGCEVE", "assay": "blockers of CendR peptide binding to NRP-1 – biochemical, FP and AlphaScreen panel, dose response (AID 651650)"}
{"smiles": "Cn1c(=O)c2[nH]c(COc3ccccc3)nc2n(C)c1=O", "outcome": "inactive"}
